Results from PubChem BioAssay.
Active and inactive are the calls of the source. Unless noted, no rule for the calls is given here.

What was measured:
[1] = A549 cell viability effects, profiling panel, calcein-AM fluorescence, 48 h, basal (AID 1162); conditions: higher = more signal; also: test concentration not given here
[2] = adipocyte viability effects, profiling panel, cell-based, 3T3-L1 adipocytes, calcein-AM fluorescence, 48 h, basal (AID 1163); conditions: 3T3-L1 adipocytes viability, higher = more signal; also: test concentration not given here
[3] = HepG2 cell viability effects, profiling panel, calcein-AM fluorescence, 48 h, basal (AID 1164); conditions: higher = more signal; also: test concentration not given here
[4] = MM1S cell viability effects, profiling panel, calcein-AM fluorescence, 48 h, basal (AID 1165); conditions: higher = more signal;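 also: viability of MM1S multiple myeloma cells under basal unstimulated conditions; test concentration not given here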
[5] = basal RPMI8226 viability, no added stimulus, profiling panel, cell-based, calcein-AM fluorescence, 48 h, PK04 Diversity Set (AID 1166); conditions: RPMI8226 myeloma viability, higher = more signal;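 also: cells grown under basal conditions without added stimulus; test concentration not given here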
[6] = basal HepG2 mitochondrial membrane potential changes, profiling panel, cell-based, JC-1 fluorescence, 24 h, 100 nL compound (AID 1167); conditions: higher = more signal; also: test concentration not given here
[7] = basal 3T3-L1 adipocyte mitochondrial potential changes, profiling panel, cell-based, JC-1 fluorescence, 3T3-L1 adipocytes, 24 h, 100 nL compound (AID 1168); conditions: JC-1 mitochondrial fluorescence, higher = more signal, called active from +8 up or from −8 down; also: test concentration not given here
[8] = basal RPMI8226 mitochondrial membrane potential changes, profiling panel, cell-based, JC-1 fluorescence, 24 h, 100 nL compound (AID 1169); conditions: RPMI8226 myeloma, JC-1 mitochondrial potential fluorescence, higher = more signal; also: test concentration not given here
[9] = basal MM1S mitochondrial membrane potential changes, profiling panel, cell-based, JC-1 fluorescence, 24 h, 100 nL compound (AID 1170); conditions: higher = more signal; also: test concentration not given here
[10] = A549 lung cancer cell viability effects, profiling panel, resazurin fluorescence, 24 h, PK04 Diversity Set (AID 1171); conditions: higher = more signal, called active from +8 up or from −8 down; also: test concentration not given here
[11] = HepG2 liver cancer cell viability effects, profiling panel, resazurin fluorescence, 24 h, PK04 Diversity Set (AID 1172); conditions: higher = more signal; also: test concentration not given here
[12] = basal S. cerevisiae growth modulation, no modifier, primary screen, OD600, strain BY4716, 24 h, basal condition (AID 1173); conditions: OD600, 24 h, higher = more signal, called active from +8 up or from −8 down
[13] = MM1S myeloma cell viability, profiling panel, resazurin fluorescence, basal, 24 h, PK04 Diversity Set (AID 1174); conditions: higher = more signal, called active from +8 up or from −8 down;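 also: MM1S multiple myeloma cell line; test concentration not given here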
[14] = molecular target: Dihydroorotate dehydrogenase (quinone), mitochondrial (Plasmodium falciparum (isolate 3D7)) (UniProt Q08210); experiment: PfDHODH enzyme inhibitors, primary screen, biochemical, C-terminal His tag, absorbance 600 nm (AID 1175); conditions: DCIP absorbance 600 nm, higher = more signal, called active from +8 up or from −8 down;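 also: recombinant parasite enzyme with a five histidine tag at its C terminus; test concentration not given here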
Sequence of Dihydroorotate dehydrogenase (quinone), mitochondrial (Plasmodium falciparum (isolate 3D7)) (Q08210 whole entry, looked up): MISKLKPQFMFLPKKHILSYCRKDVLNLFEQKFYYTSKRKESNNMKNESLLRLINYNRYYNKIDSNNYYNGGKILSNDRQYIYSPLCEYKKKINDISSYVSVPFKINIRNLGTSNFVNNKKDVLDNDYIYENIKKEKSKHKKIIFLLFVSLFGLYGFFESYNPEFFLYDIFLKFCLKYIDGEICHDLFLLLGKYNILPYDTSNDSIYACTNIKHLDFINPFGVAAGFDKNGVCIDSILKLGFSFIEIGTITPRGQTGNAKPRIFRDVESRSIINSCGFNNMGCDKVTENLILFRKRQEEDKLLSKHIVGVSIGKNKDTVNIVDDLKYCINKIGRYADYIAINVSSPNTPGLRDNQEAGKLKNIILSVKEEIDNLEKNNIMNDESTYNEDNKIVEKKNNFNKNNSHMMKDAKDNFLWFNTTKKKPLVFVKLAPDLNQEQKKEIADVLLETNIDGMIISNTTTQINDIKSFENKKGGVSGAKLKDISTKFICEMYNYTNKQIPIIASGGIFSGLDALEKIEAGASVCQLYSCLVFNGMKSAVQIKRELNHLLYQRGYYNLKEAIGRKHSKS

[15] = P. aeruginosa biofilm formation inhibitors, primary screen, strain PAO1, LB-PBS medium, absorbance 600 nm (AID 1176); also: test concentration not given here; conditions: P. aeruginosa PAO1 growth/biofilm, A600, 12 h; higher = more signal
[16] = S. cerevisiae RM11-1a growth modifiers, primary screen, strain RM11-1a, OD600, basal, 24 h (AID 1177); conditions: OD600, 24 h, higher = more signal, called active from +8 up or from −8 down;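 also: cultures grown under basal conditions with no added stressor; test concentration not given here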
[17] = E. coli acrAB mutant growth effects, primary screen, E. coli filamentation inducers, strain DRC39, OD650, 24 h (AID 1178); conditions: higher = more signal, called active from +8 up or from −8 down;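 also: growth measured as culture turbidity by optical density at 650 nm; test concentration not given here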
[18] = E. coli acrAB mutant growth effects, primary screen, E. coli filamentation inducers, strain DRC39, OD650, 48 h (AID 1179);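 also: screen aims at cell division blockers that make cells filament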; conditions: E. coli DRC39 delta-acrAB growth, higher = more signal, called active from +8 up or from −8 down
[19] = RPMI8226 myeloma cell viability, profiling panel, resazurin fluorescence, basal, 24 h, PK04 Diversity Set (AID 1180); conditions: higher = more signal;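 also: RPMI8826 multiple myeloma cell line at 5000 cells per well; test concentration not given here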
[20] = molecular target: E3 ubiquitin-protein ligase XIAP (Homo sapiens) (UniProt P98170); experiment: XIAP binders, primary screen, biophysical, small-molecule microarray, fluorescence 635 nm (AID 1181); conditions: small-molecule microarray binding, higher = more signal;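 also: score merges 667 nm emission and signal to noise over triplicate slides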
Sequence of E3 ubiquitin-protein ligase XIAP (Homo sapiens) (P98170 whole entry, looked up): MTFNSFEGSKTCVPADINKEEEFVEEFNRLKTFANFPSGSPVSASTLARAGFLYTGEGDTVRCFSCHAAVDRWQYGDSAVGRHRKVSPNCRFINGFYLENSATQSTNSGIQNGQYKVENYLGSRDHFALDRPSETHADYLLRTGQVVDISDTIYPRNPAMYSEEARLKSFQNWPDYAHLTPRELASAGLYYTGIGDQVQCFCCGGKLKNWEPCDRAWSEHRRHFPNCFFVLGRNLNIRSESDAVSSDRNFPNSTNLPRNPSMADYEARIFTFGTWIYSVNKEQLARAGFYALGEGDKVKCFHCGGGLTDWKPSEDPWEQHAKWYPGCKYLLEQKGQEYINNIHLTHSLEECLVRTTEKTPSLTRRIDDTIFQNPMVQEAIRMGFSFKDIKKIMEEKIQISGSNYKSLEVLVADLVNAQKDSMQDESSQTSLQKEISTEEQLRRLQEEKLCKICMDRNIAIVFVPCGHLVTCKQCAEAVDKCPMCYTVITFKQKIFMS

| SMILES | z-score [1] | z-score [2] | z-score [3] | z-score [4] | z-score [5] | z-score [6] | z-score [7] | z-score [8] | z-score [9] | z-score [10] | z-score [11] | z-score [12] | z-score [13] | composite z-score [14] | z-score [15] | z-score [16] | z-score [17] | z-score [18] | z-score [19] | composite z-score [20] |
| --- | --- | --- | --- | --- | --- | --- | --- | --- | --- | --- | --- | --- | --- | --- | --- | --- | --- | --- | --- | --- |
| CC(C)NC(=O)[C@@H]1c2ccccc2C(=O)N(C2Cc3ccccc3C2)[C@H]1c1ccc(CO)cc1 | 1.54 | -0.27 | 1.22 | 0.543 | 0.982 | 3.83 | 0.976 (inactive) | 0.459 | -0.096 | 1.81 (inactive) | 0.785 | 0.0928 (inactive) | 1.16 (inactive) | -0.427 (inactive) | -0.0528 (inactive) | 0.744 (inactive) | 0.859 (inactive) | 0.95 (inactive) | 1.59 | 0.133 |
| Cc1ccc(S[C@]2(C(=O)NCCCN(C)C)CC(=O)N(Cc3cc(C(F)(F)F)cc(C(F)(F)F)c3)[C@@H]2c2ccc(CO)cc2)cc1 | -0.159 | 0.374 | -0.767 | -0.47 | 0.51 | 0.263 | -0.849 (inactive) | 0.199 | 0.339 | -0.106 (inactive) | -0.144 | -1.33 (inactive) | -0.522 (inactive) | -0.132 (inactive) | 0.621 (inactive) | -0.607 (inactive) | 0.0957 (inactive) | -0.339 (inactive) | -0.402 | 0.164 |
| C=CC[C@]1(C(=O)NCc2ccccc2)N=C(c2ccc(OCCCO)cc2)O[C@H]1c1ccccc1N=[N+]=[N-] | -1.2 | 0.514 | -0.0143 | -1.77 | -1.41 | -0.456 | 0.474 (inactive) | -0.938 | 0.0422 | -0.888 (inactive) | -0.0155 | -0.737 (inactive) | -1.93 (inactive) | 1.52 (inactive) | 1.39 (inactive) | 0.599 (inactive) | 0.498 (inactive) | -0.822 (inactive) | -1.31 | 0.0623 |
| COc1ccc([Si](C)(C)[C@H]2[C@H](CCO)O[C@@]3(C(=O)N(Cc4ccc(N(C=O)c5ccccc5)cc4)c4ccccc43)[C@@H]2C)cc1 | -0.585 | -1.32 | -2.76 | -1.48 | -3.78 | 0.119 | -0.393 (inactive) | -1.03 | -1.88 | -1.68 (inactive) | -1.57 | 1.83 (inactive) | -3.71 (inactive) | 0.041 (inactive) | 2.06 (inactive) | 4.71 (inactive) | 0.216 (inactive) | -0.495 (inactive) | -2.77 | -0.163 |
| COCCOC(=O)N1C(=O)[C@@]2(c3cc(C#CCC(C(=O)OC)C(=O)OC)ccc31)[C@H](C(=O)N1CCN(c3ncccn3)CC1)[C@H]1C(=O)O[C@H](c3ccccc3)[C@H](c3ccccc3)N1[C@@H]2c1ccccc1OCCO | 0.0182 | 0.462 | -0.481 | -0.748 | 0.297 | 1.37 | 1.39 (inactive) | -0.182 | -1.2 | -0.174 (inactive) | -0.354 | 1.51 (inactive) | -0.0626 (inactive) | -1.42 (inactive) | 3.78 (inactive) | 2.75 (inactive) | 0.284 (inactive) | 0.0336 (inactive) | -0.5 | -0.0749 |
| O=C1c2ccccc2[C@](Cc2ccccc2I)(C(=O)NCC(F)(F)F)[C@H](c2ccc(CO)cc2)N1Cc1ccccc1Cl | 0.0986 | 0.46 | 0.0068 | -1.06 | -1.55 | 0.798 | 0.149 (inactive) | -0.68 | -1.34 | 1.57 (inactive) | 1.08 | -1.32 (inactive) | 0.519 (inactive) | -0.246 (inactive) | 0.723 (inactive) | -0.838 (inactive) | 0.489 (inactive) | 0.53 (inactive) | 0.417 | -0.0663 |
| COc1ccc(CCNC(=O)[C@@]2(Sc3ccc(C)cc3)CC(=O)N(C3Cc4ccccc4C3)[C@@H]2c2ccc(CO)cc2I)cc1 | 2.04 | 0.129 | 0.082 | -2.56 | -1.99 | 0.26 | -0.279 (inactive) | -0.597 | -0.565 | 0.86 (inactive) | 0.0641 | -3.1 (inactive) | -2.13 (inactive) | 0.371 (inactive) | -0.171 (inactive) | 1 (inactive) | 0.0559 (inactive) | -0.325 (inactive) | -1.43 | 0.148 |
| O=C(NCCN1CCOCC1)[C@@H]1c2ccccc2C(=O)N(C2CCCCC2)[C@H]1c1ccc(CO)cc1 | 1.37 | 1.19 | 2.16 | -0.165 | -1.03 | 3.08 | -0.0789 (inactive) | 0.0842 | 0.146 | 1.17 (inactive) | -0.0383 | 0.211 (inactive) | 0.528 (inactive) | -0.146 (inactive) | -0.177 (inactive) | 0.0492 (inactive) | -0.424 (inactive) | -0.783 (inactive) | 0.872 | -0.165 |
